# Results: ChEMBL document CHEMBL3988442, “University of Dundee, Small-Polar-MMV Screening Library” (2021)
# The campaign covered roughly 48,000 compounds. About 13,000 (27%) showed an effect of 50% or more. The list shows a part of the results.
# System: Wolbachia pipientis
# Assay: Anti-Wolbachia Cell-Based Screen
# Format: functional
# Set-up: scale not given: in the data most compounds retested in dose-response had high values
# Conditions: 5 µM
row,SMILES,Percent Effect
1,CCc1csc(C2CCCN(C(=O)c3ccc(OC)nn3)C2)n1 (stereo not given),3.799%
2,COc1c(F)cc(CN2CCCC3(CC2)CNC(=O)O3)cc1Cl (stereo not given),-2.576%
3,Cn1nc(C2CCCN2)c2c(C(=O)NC3CC3)cc(C3CC3)nc21 (stereo not given),135.7%
4,O=C(CCCn1ccnc1)NC1CCCN(c2ccccc2Cl)C1 (stereo not given),86.14%
5,Cl.Cn1nc(C2CCCN(Cc3cccc(F)c3)C2)c2nccnc21 (stereo not given),5.539%
6,CN1CCN(C(=O)c2cnsn2)c2ccc(F)cc21,79.94%
7,O=C(NCC1CCSCC1)N(CCCO)C1CCc2ccccc21 (stereo not given),6.335%
8,CCCn1[nH]cc/c1=N\C(=O)CN1CCc2cnc(C(C)C)nc2C1,129.2%
9,CCOc1ncccc1NC(=O)c1sccc1C,-6.226%
10,CCn1ccnc1CN1CCCC(N(C)CCc2ccccc2)C1 (stereo not given),3.806%
11,C/C(NC(=O)c1ccco1)=C1/C(=O)C[C@@H]2[C@H]1C2(C)C,112.1%
12,Fc1cccc(CN2CCO[C@H]3[C@@H](OCc4ccccn4)CC[C@@H]32)c1,10.15%
13,COc1coc(C(=O)Nc2nc(-c3cccnc3)cs2)cc1=O,125.3%
14,CC(C)COC(=O)N1CC(=O)N(CCc2ccccc2)CC(O)C1 (stereo not given),128.8%
15,CC(C)c1nc2n(n1)CC(NCc1nnc(C(C)C)o1)CC2 (stereo not given),2.327%
16,CCc1nc(C)c(CNC(=O)CCCN2CCCCC2)s1,-7.179%
17,CNC(=O)COC1COC2(CCN(Cc3cccnc3OC)CC2)C1.O=C(O)C(F)(F)F (stereo not given),91.78%
18,COc1ccc(-c2noc(C3CCS(=O)(=O)C3)n2)cc1OC (stereo not given),-2.853%
19,COCC(=O)N1CCCn2c(CN3CCCC3)nnc2C1,85.92%
20,Cc1cnn(C2CCCN(C(=O)c3cnc4ccccc4n3)C2)c1 (stereo not given),-3.195%
21,CCc1nc2c(NCC3COc4ccccc4C3)ncnc2o1 (stereo not given),-41.62%
22,O=C(CNC(=O)c1cnc2ccccc2c1O)NCCCn1ccnc1,9.933%
23,Cn1cnnc1CNC(=O)Nc1ccc(OC2CCC2)c(F)c1,19.99%
24,CC(C)OCc1ccccc1CNC(=O)C(C)S(=O)(=O)C(C)C (stereo not given),93.94%

row,SMILES,Percent Effect
1,CCc1nc(CN(C)Cc2ncc(-c3cccs3)o2)cs1,-9.321%
2,CC(C)CN1C(=O)C2(CCN(Cc3ccoc3)C2)c2ccccc21.O=C(O)C(F)(F)F (stereo not given),60.6%
3,Cc1ccc(CNC(=O)Nc2nnc(C3CC3)s2)n1C,-14.35%
4,O=c1nc(SCc2cccnc2)c2c(n1CCO)CCC2,-0.5534%
5,CCS(=O)(=O)NCC1Cn2nnc(-c3cccc(C)c3)c2CO1 (stereo not given),-10.41%
6,CN(C)c1ccc(NC(=O)N2CCCCCC2c2ccncc2)cn1 (stereo not given),0.3778%
7,COc1ccc(C(=O)NCC(=O)N(Cc2ccsc2)C2CC2)cc1OC,-17.21%
8,O=C(NCCc1cccs1)[C@H]1CO[C@H]2CCN(C3CCC3)C[C@H]2C1.O=C(O)C(F)(F)F,119.1%
9,Cc1ccccc1OCCCC(=O)NCc1ccnc(O)c1,0.1065%
10,CCn1c(C)nnc1CN(C)C1CCN(Cc2sc(C)nc2C)C1 (stereo not given),1.106%
11,COc1ccc(C(=O)N2CCCC(CNS(C)(=O)=O)C2)cc1F (stereo not given),1.055%
12,c1cnc2[nH]c(C3CCCC3)c(CN3CCOCC3)c2c1,96.59%
13,COc1cc(C(=O)N(C)Cc2cc(C(=O)O)c(C)o2)cc(OC)c1OC,-0.7675%
14,CCNC(=O)NC(C)(C)C(=O)NCc1cccc(N2CC=CC2)c1,1.796%
15,Fc1ccc2nc([C@H]3CCNC3)[nH]c2c1,-0.4881%
16,CC(C)CN1CC(C(=O)NCCc2ccc(OC(F)F)cc2)CC1=O (stereo not given),-18.94%
17,Cc1ccc(CN(Cc2ccccn2)C(=O)[C@H]2CC[C@@H](N)C2)s1,-33.4%
18,CC(c1nc(C2CC2)no1)N1CCN(CC(=O)N2CCOCC2)CC1 (stereo not given),99.5%
19,CC(O)CN1CCN(C(=O)c2cccc3[nH]ncc23)CC1 (stereo not given),5.765%
20,CN1CCCC[C@@H]2[C@H]1[C@@H](c1ccccc1)CCN2C(=O)c1ccncc1,88.59%
21,O=C(Cn1nc2ccccc2n1)N1CCCC(O)(CN2CCCC2)C1 (stereo not given),-26.39%
22,CSCC(=O)N1CCc2[nH]nc(-c3ccc4c(c3)OCO4)c2C1,-14.59%
23,O=C(c1ccccc1)N1CC[C@H]2C[C@@H](c3nnc(C4CC4)o3)O[C@@H]2C1,70.82%
24,Cc1ccc2c(c1)OCCCC2NCc1nnc2n1CCCCC2 (stereo not given),-3.349%

row,SMILES,Percent Effect
1,CSc1ncccc1C(=O)NCCC(O)c1cccs1 (stereo not given),13.17%
2,CCc1ccccc1NC(=O)C1CN(C(C)=O)C1,6.296%
3,CCN(Cc1ccc2c(c1)OCCO2)S(=O)(=O)N(C)C(C)C,-1.208%
4,Cc1ccc(C2CCCCCN2CCCS(C)(=O)=O)o1 (stereo not given),-22.51%
5,COC(=O)CCN(CC1CCCO1)C(=O)Cc1ccc(OC)c(OC)c1 (stereo not given),2.857%
6,COCCNC(=O)c1ccc(NCc2csc(C)n2)cc1Cl,103.1%
7,O=C(NCCCO)C1CC(=O)N(c2n[nH]c3cccc(F)c23)C1 (stereo not given),13.85%
8,CCn1cnnc1CNC(=O)N1CCOC(c2ccccc2Cl)C1 (stereo not given),-10.89%
9,Cc1ccc(C(=O)N2CCCC(CNS(=O)(=O)C(C)C)C2)cc1 (stereo not given),-19.42%
10,Cc1ccc(-c2cn3c(n2)CO[C@@H](CNCc2nccs2)C3)cc1,-9.469%
11,COc1cc2nc3n(c(=O)c2cc1OC)CCN(C(=O)C1CC1)CC3,109.5%
12,Cc1nnsc1CN(C)C(=O)CN1CC2(CCNCC2)OC1=O,-6.607%
13,COC(=O)CNC(=O)CSCc1nc(O)c2cc(C)sc2n1,28.1%
14,CS(=O)(=O)NCc1cc2n(n1)CCCN(Cc1ccc(Cl)s1)C2,7.385%
15,CCOc1ccc(-c2nc(C(=O)NCC3CCOC3)cs2)cc1 (stereo not given),120.1%
16,COCC(=O)N1CC[C@@H](O)[C@@H]1Cc1ccccc1,-9.68%
17,Cc1ncsc1CCC(=O)N1CCN(CCn2cncn2)CC1,-30.48%
18,Cc1cc(CN(C)c2nc(-c3ccco3)nc3c2CCN(C)CC3)on1,70.19%
19,COc1cc(OC)cc(-c2noc(CN)n2)c1,-5.186%
20,Cc1csc(CNc2ccc(-c3nc(C4CC4)no3)cn2)n1,8.683%
21,CC(C)C(Sc1nnnn1-c1ccccc1)C(=O)NCc1cccnc1 (stereo not given),-6.711%
22,COc1nonc1NCn1nc(C)cc1C,152%
23,CCc1nccn1-c1cncc(C2CCCN2Cc2ccccc2)n1 (stereo not given),119.3%
24,COc1cc(OC)cc(N2CCC(NCc3ccsc3)C2=O)c1 (stereo not given),-5.145%

row,SMILES,Percent Effect
1,Fc1ccc(NC2CCCN(Cc3ccncc3)C2)cc1 (stereo not given),7.502%
2,Cc1nn(CCC#N)c(C)c1CCC(=O)N(C)Cc1ccsc1,21.07%
3,CCCC(C)(C)NC(=O)c1cnc(CC)s1,-7.388%
4,O=C(c1ccncc1)N1CCC2(CC1)CC(Oc1cccnc1)CO2 (stereo not given),-1.534%
5,CNC(=O)COC1COC2(CCN(c3ccc(C)nn3)CC2)C1.O=C(O)C(F)(F)F (stereo not given),-17.84%
6,CC(NC1(CNS(=O)(=O)N(C)C)CCCC1)c1ccccc1 (stereo not given),-3.44%
7,Cc1nccnc1N1CC[C@@H](NC(=O)c2cnccn2)[C@H](O)C1,-17.03%
8,Cc1ccc2nc(C3CCCN3Cc3csc(C)n3)[nH]c2c1 (stereo not given),2.616%
9,COCCN1CCCn2c(nc(CNS(C)(=O)=O)cc2=O)C1.O=C(O)C(F)(F)F,96.89%
10,COc1ccc(OC)c(Sc2ncccc2C(=O)NCC2CC2)c1,167.1%
11,Cl.Cn1ccnc1N1CCN(C(=O)Cc2ccc(F)cc2)CC1,9.363%
12,CC1=N[C@@]2(CC[C@@H]3CN(CC(C)C)C[C@@H]32)C(=O)N1CC(C)C.O=C(O)C(F)(F)F,10.27%
13,Cc1ccc(NC(=O)N(C)C)c(C(=O)OCC(=O)NC2CCCC2)c1,-9.857%
14,O=C1NCC(C(=O)N(Cc2cccc(Br)c2)C2CC2)N1 (stereo not given),3.322%
15,COCCNC(=O)c1cc(S(=O)(=O)N2CCCCCC2)cs1,97.81%
16,O=C(NS(=O)(=O)c1cccc(C(F)(F)F)c1)c1cscn1,5.239%
17,O=C(NCc1ccccn1)[C@@]12CCO[C@@H]1CCN(Cc1ccccn1)C2.O=C(O)C(F)(F)F.O=C(O)C(F)(F)F.O=C(O)C(F)(F)F,100.7%
18,CCn1cnnc1C1CCN(C(=O)c2ccccc2F)CC1,104.8%
19,CC(NC(=O)CCCc1nc(C(C)(C)C)no1)c1nnc2n1CCC2 (stereo not given),7.07%
20,Cn1cc(CN2CCOCC3(C2)CN(c2ccccc2)C(=O)CO3)cn1.O=C(O)C(F)(F)F (stereo not given),-5.421%
21,CC(C)(C)OC(=O)NCC1CCN(C(=O)c2ccccc2O)C1 (stereo not given),-1.633%
22,O=C(NS(=O)(=O)c1ccc(F)cc1)C1CCOc2ccccc21 (stereo not given),-10.91%
23,Cc1ccccc1CN1CCC2(CC1)CN(S(=O)(=O)c1ccccc1)C2.O=C(O)C(F)(F)F,-17.23%
